Measured values published in PubChem BioAssay AID1021 (Emory University Molecular Libraries Screening Center, 2008).
The whole screen tested about 220,000 compounds, of which about 2,100 (0.95%) were called active. Only a selection was taken, and actives are over-represented in it overall. Unmarked numbers belong to inactive results.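 How the source made its calls: active means compounds that cut the binding signal by more than half at the single screening dose; inactive means the rest.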

The molecules below were run against Induced myeloid leukemia cell differentiation protein Mcl-1 (Homo sapiens) (UniProt Q07820) (assay: Mcl-1/Bid binding inhibitors, primary screen, biochemical, TR-FRET, 1536-well (AID 1021;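 further: His-tagged Mcl-1 with europium anti-His antibody binding Bid BH3 peptide; 0% = Mcl-1 plus peptide wells and 100% = peptide-only wells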)). Settings: TR-FRET Mcl-1/Bid-Dy647 peptide binding, at 21.7 µM, active compounds read high.
Sequence of Induced myeloid leukemia cell differentiation protein Mcl-1 (Homo sapiens) (Q07820 whole entry, looked up): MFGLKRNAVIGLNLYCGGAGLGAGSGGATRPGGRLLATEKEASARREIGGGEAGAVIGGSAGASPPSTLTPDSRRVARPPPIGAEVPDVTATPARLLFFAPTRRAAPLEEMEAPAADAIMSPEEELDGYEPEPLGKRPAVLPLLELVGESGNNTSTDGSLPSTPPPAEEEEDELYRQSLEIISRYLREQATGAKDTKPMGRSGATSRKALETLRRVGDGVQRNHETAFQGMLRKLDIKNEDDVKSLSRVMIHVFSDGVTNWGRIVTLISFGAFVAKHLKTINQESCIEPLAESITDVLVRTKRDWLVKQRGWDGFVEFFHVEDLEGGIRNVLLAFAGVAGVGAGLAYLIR

Which inhibition does the source give for `Nc1nnn(CC(=O)N/N=C/c2ccccc2)n1` here?
The inhibition was -50.3%.

With `CC(C)C[C@H](CO)Nc1nc(N(C)c2cccc(Cl)c2)c2ncn(C(C)C)c2n1` as the molecule, how does the inhibition read?
The inhibition was -56.4%.

For `C=CCN(c1ccccc1C(=O)NCC(=O)OCC)S(=O)(=O)c1ccc(C)cc1`, which inhibition is on record?
Its inhibition is -11.3%.

How did the inhibition turn out when `O=C(NCc1ccco1)c1nn2cccnc2c1Cl` was run?
The inhibition was -10.8%.

For `CN(C)c1ccc(/C=C/C(=O)c2ccc(O)cc2)cc1[N+](=O)[O-]`, which inhibition is on record?
Its inhibition is -2.27%.

`COC(=O)[C@H](CC(C)C)NC(=O)N1CCCCC1C` (stereo not given in full) was tested. Which inhibition did it give?
The inhibition was -3.65%.

`COc1ccc(CN2CCCC(C(=O)c3ccc(Cl)cc3)C2)cc1Cn1cncn1` (stereo not given) was tested. Which inhibition did it give?
Its inhibition is -25.6%.

How did the inhibition turn out when `CCOc1cc(C(=O)OCC(=O)Nc2cccc(C)c2)ccc1OCC(=O)N1CCOCC1` was run?
The inhibition was -54%.

`O=C(O)c1ccc(/C=N/Nc2nc(N3CCCCC3)nc(N3CCCCC3)n2)cc1` was tested. Which inhibition did it give?
Its inhibition is 5.5%.

`CNC(=S)N1CCN(c2ccccn2)CC1` was tested. Which inhibition did it give?
The inhibition was -63.9%.

For `NC1=NC[C@@H](Cc2ccc(O)cc2)N1CC1CCCCC1`, which inhibition is on record?
The inhibition was -44.1%.

Which inhibition does the source give for `Clc1ccccc1CSc1nnc(-c2ccco2)c(-c2ccco2)n1` here?
Its inhibition is 99.3% (active).

Which inhibition does the source give for `CCOC(=O)CNC(=O)CSc1nnc(COc2ccc(Cl)cc2)n1CC` here?
The inhibition was 59% (active).

For `CC(Sc1nc(-c2ccccc2)cc(C(F)(F)F)n1)C(=O)Nc1ccc2c(c1)OCO2` (stereo not given), which inhibition is on record?
The inhibition was -32.5%.

With `CCCCCOc1ccc(CSC2=NCCN2)cc1[N+](=O)[O-]` as the molecule, how does the inhibition read?
The inhibition was -26.2%.

With `Cc1nn(Cc2ccccc2)c2c1C(c1ccccc1)C(C#N)=C(N)O2` (stereo not given) as the molecule, how does the inhibition read?
The inhibition was -17.5%.

How did the inhibition turn out when `Cc1ccc2nc(-c3cccc(Br)c3)cc(C(=O)Nn3cnnc3)c2c1` was run?
Its inhibition is -15.1%.

With `CC1COc2ccccc2N1C(=O)c1cccnc1Cl` (stereo not given) as the molecule, how does the inhibition read?
The inhibition was -17.1%.

With `COc1ccc2nc(Nc3nc4cc5c(cc4s3)OCCO5)sc2c1` as the molecule, how does the inhibition read?
Its inhibition is -62.6%.

With `CC(C)n1c(=S)[nH]c2cc(C(F)(F)F)ccc21` as the molecule, how does the inhibition read?
Its inhibition is -33.7%.

With `COc1ccc2nc(NC(=O)c3ccc(Br)s3)sc2c1` as the molecule, how does the inhibition read?
The inhibition was 4.41%.

With `O=S(=O)(c1cccc(-c2nnc3n2CCCCC3)c1)N1CCOCC1` as the molecule, how does the inhibition read?
The inhibition was -26.9%.

Which inhibition does the source give for `CCc1cc2c(N3CCN(c4nnc(CC)s4)CC3)ncnc2s1` here?
Its inhibition is 56.7% (active).

`CC(C)C(=O)N1CCC2(CC1)Oc1ccc(F)cc1C(=O)C21CC(c2ccccc2)=NO1` (stereo not given) was tested. Which inhibition did it give?
Its inhibition is -8.72%.

Which inhibition does the source give for `O=C(NNc1ccccc1Cl)C(O)(c1cccc(C(F)(F)F)c1)c1cccc(C(F)(F)F)c1` here?
The inhibition was 3.27%.

With `COc1c(C=O)c(CCN(C)C(=O)c2ccc(F)cc2)cc2c1OCO2` as the molecule, how does the inhibition read?
Its inhibition is 0.65%.

`Cc1ccc(Nc2cc(=O)n(C3CCCCC3)c(=O)[nH]2)cc1C` was tested. Which inhibition did it give?
Its inhibition is 94.6% (active).

With `CCOC(=O)Nc1ccc(NC(=O)OCC)cc1` as the molecule, how does the inhibition read?
Its inhibition is -26.4%.

`Cc1c(/C=N/N2C(=O)C3C4C=CC(C4)C3C2=O)c2ccccc2n1C` (stereo not given) was tested. Which inhibition did it give?
Its inhibition is 59.1% (active).

With `O=C(O)CCc1cccnc1` as the molecule, how does the inhibition read?
Its inhibition is -29.9%.

With `CCOC(=O)c1c(NC(=O)c2cccs2)sc(C)c1C` as the molecule, how does the inhibition read?
The inhibition was -14.7%.

Which inhibition does the source give for `Cc1cc(C)nc(Nc2ncn[nH]2)n1` here?
Its inhibition is -30%.

For `Cc1ccc(-c2csc3nnc(SCC(=O)NCc4ccco4)n23)cc1`, which inhibition is on record?
The inhibition was -17.3%.

Which inhibition does the source give for `CCOc1cc(C(=S)N2CCOCC2)ccc1O` here?
The inhibition was 74.5% (active).

`Cc1cccc(NC(=S)NC23CN4CN(CN(C4)C2)C3)c1` was tested. Which inhibition did it give?
Its inhibition is -75.3%.

`CN(Cc1ccccn1)Cc1nc(-c2ccc(Cl)cc2)no1` was tested. Which inhibition did it give?
Its inhibition is 3.34%.

How did the inhibition turn out when `NCC(=O)c1cccc2ccc[n+]([O-])c12` was run?
Its inhibition is -13.8%.

For `CN(C)c1ccc(Nc2c3c4c(cccc4n(C)c2=O)C(=O)c2ccccc2-3)cc1`, which inhibition is on record?
The inhibition was 59.4% (active).

How did the inhibition turn out when `O=C(COC(=O)Cn1cnc2ccccc21)Nc1cccc2c1C(=O)c1ccccc1C2=O` was run?
The inhibition was 52.5% (active).

Which inhibition does the source give for `Cc1ccc(S/C(=N\S(=O)(=O)c2ccc(Cl)cc2)c2ccccc2)cc1` here?
Its inhibition is 61.7% (active).

Which inhibition does the source give for `O=[N+]([O-])c1ccc(N2CCSCC2)cc1O` here?
The inhibition was -15.7%.

`Cc1ccc2[nH]c3c(=O)n(Cc4ccccn4)cnc3c2c1` was tested. Which inhibition did it give?
Its inhibition is 14.7%.

How did the inhibition turn out when `Cc1ccc(N=Nc2c(C)[nH]n(-c3ccccc3)c2=O)cc1` was run?
The inhibition was -11.4%.

With `Cc1cccc(C2C3=C(CCCC3=O)N=C3c4ccccc4C(=O)C32)c1` (stereo not given) as the molecule, how does the inhibition read?
Its inhibition is -45%.

`CCn1cc(C(=O)NCc2ccc3c(c2)OCO3)c2cc(OC)c(OC)cc2c1=O` was tested. Which inhibition did it give?
The inhibition was 38.8%.

Which inhibition does the source give for `Cc1ccc(-c2cc(C(=O)NN)n[nH]2)o1` here?
Its inhibition is -33.4%.

`COc1cccc(/C=N/Nc2cc(C)nc(-c3ccccc3O)n2)c1O` was tested. Which inhibition did it give?
Its inhibition is -54.1%.

Which inhibition does the source give for `COCCCNCC(=O)Nc1sc(C)c(C)c1C(=O)OC` here?
The inhibition was 63.5% (active).

With `O=C(Nc1ccc2oc(-c3ccccc3F)nc2c1)c1ccco1` as the molecule, how does the inhibition read?
The inhibition was -18.3%.

With `Cc1ccsc1/C=C1\SC(N2CCOCC2)=NC1=O` as the molecule, how does the inhibition read?
Its inhibition is -15.9%.

`COc1ccc(C(=O)NNS(=O)(=O)c2ccc(C)cc2)cc1` was tested. Which inhibition did it give?
The inhibition was -16.3%.

With `Nc1c(Cl)cc(S(N)(=O)=O)cc1S(N)(=O)=O` as the molecule, how does the inhibition read?
The inhibition was -8.81%.

`COCCN(CCOC)c1nc(N)c2c(N)nc3c(c2c1C#N)CC(=O)N3Cc1ccc(Cl)cc1` was tested. Which inhibition did it give?
Its inhibition is 54.2% (active).

With `O=C(Nc1ccc2c(c1)C(=O)OC2)Nc1cccc2ccccc12` as the molecule, how does the inhibition read?
Its inhibition is -19.5%.

With `COc1ccccc1-n1cn[nH]c1=S` as the molecule, how does the inhibition read?
Its inhibition is -143%.

Which inhibition does the source give for `CCOC(=O)N1CCN(C(=O)c2ccc(S(=O)(=O)c3ccc(C)cc3)c(NC(C)=O)c2)CC1` here?
Its inhibition is -11.4%.

With `O=S(=O)(c1cccc(-c2nnc(SC(F)F)n2-c2ccccc2)c1)N1CCCCC1` as the molecule, how does the inhibition read?
The inhibition was 91.8% (active).

For `CCOc1ccc(NC(=O)c2cc(C)nc3ccccc23)cc1`, which inhibition is on record?
Its inhibition is -4.96%.

For `O=C(NC1CC1)c1ccc2c(c1)NC(=O)c1ccccc1S2`, which inhibition is on record?
Its inhibition is -30.3%.

With `[O-][N+]12CCCCC1CCCC2CO` (stereo not given) as the molecule, how does the inhibition read?
Its inhibition is -0.58%.
